{"source": "PubChem BioAssay (NCATS)", "note": "Unmarked numbers belong to inactive results. The call rests on the fitted dose curve; in most records, active means well fitted curve in the direction sought with a large enough effect; inconclusive means small, poorly fitted or top-dose-only effect, or another doubt; inactive means no such curve, though single readings can be large or run the other way.", "data": [{"biological_target": "Hexokinase-4 (Homo sapiens) + Glucokinase regulatory protein (Homo sapiens) (UniProt P35557+Q14397)", "sequence (P35557 whole entry, looked up)": "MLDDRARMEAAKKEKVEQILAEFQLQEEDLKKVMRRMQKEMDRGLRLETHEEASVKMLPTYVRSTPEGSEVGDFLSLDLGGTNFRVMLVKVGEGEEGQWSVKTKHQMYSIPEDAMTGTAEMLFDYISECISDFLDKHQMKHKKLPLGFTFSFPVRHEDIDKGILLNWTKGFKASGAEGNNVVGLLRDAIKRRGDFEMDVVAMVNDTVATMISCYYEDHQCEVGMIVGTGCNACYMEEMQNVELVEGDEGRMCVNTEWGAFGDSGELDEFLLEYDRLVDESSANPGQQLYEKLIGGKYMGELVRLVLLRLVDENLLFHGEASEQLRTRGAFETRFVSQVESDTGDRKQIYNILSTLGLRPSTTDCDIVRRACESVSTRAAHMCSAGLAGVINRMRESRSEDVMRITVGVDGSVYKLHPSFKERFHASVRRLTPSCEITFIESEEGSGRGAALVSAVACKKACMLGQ", "sequence (Q14397 whole entry, looked up)": "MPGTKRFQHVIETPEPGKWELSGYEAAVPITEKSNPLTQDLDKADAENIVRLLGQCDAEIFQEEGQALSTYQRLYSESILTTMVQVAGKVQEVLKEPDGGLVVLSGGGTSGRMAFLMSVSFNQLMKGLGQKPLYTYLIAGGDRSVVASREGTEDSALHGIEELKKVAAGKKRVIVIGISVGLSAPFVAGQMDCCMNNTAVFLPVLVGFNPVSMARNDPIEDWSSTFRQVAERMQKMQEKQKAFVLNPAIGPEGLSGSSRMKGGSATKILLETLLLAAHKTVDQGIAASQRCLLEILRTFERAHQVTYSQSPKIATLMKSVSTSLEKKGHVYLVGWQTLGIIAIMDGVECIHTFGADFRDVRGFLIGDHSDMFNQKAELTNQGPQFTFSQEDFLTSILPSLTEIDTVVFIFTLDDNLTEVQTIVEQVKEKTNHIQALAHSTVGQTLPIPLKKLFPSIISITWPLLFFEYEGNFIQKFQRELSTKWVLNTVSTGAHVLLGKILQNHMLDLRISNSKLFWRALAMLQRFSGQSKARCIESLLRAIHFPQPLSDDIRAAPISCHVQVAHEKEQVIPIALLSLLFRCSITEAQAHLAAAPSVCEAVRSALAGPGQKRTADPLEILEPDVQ", "experiment": "qHTS assay for inhibitors of recombinant human GCK-GKRP interaction: ADP-Glo assay (AID 743206);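 further: plate controls were DMSO plus enzyme for no effect and no enzyme for full effect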", "conditions": "ADP-Glo luminescence, 60 min, 0% = vehicle-only wells with enzyme present; series mostly up to 76.9 µM; activity, positive = activation: at the top concentration", "summary_of_the_method": "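GST-GCK and FLAG-GKRP (15 nM each in the dispensed mix, with 2 uM S6P) react with 0.4 mM ATP and 5 mM glucose (final) in Hepes pH 7.6 for 60 min at room temperature. ADP is measured by ADP-Glo luminescence.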", "units": {"activity, positive = activation": "%"}, "values": [{"compound": "C[C@]12CCC(=O)C=C1CC[C@@H]1[C@@H]2C(=O)C[C@@]2(C)[C@H]1CC[C@]2(O)C(=O)CO", "activity, positive = activation": -3.37}, {"compound": "CNCCC(Oc1ccccc1OC)c1ccccc1", "note": "(configuration not stated)", "activity, positive = activation": 5.1}, {"compound": "CC(=O)[C@]1(O)Cc2c(O)c3c(c(O)c2[C@@H](O[C@H]2C[C@H](N)[C@H](O)[C@H](C)O2)C1)C(=O)c1ccccc1C3=O", "activity, positive = activation": -1.04}, {"compound": "CC(C)(C)c1ccc(C(=O)CCCN2CCC(OC(c3ccccc3)c3ccccc3)CC2)cc1", "activity, positive = activation": 0.766}, {"compound": "c1ccc2c(c1)CCCC2C1=NCCN1", "note": "(configuration not stated)", "activity, positive = activation": 2.99}, {"compound": "C(=C\\c1ccccc1)/CN1CCN(C(c2ccccc2)c2ccccc2)CC1", "activity, positive = activation": 0.184}, {"compound": "CC(C)NNC(=O)c1ccncc1", "activity, positive = activation": 1.54}, {"compound": "CCN(CC)CCCN(c1ccccc1)C1Cc2ccccc2C1", "activity, positive = activation": -2.79}, {"compound": "CC(C(=O)O)c1ccc(CC2CCCC2=O)cc1", "note": "(configuration not stated)", "activity, positive = activation": 3.24}, {"compound": "OC(CCN1CCCCC1)(c1ccccc1)C1CCCCC1", "note": "(configuration not stated)", "activity, positive = activation": 5.35}, {"compound": "FC(F)(F)c1ccccc1-n1ccnc1", "activity, positive = activation": -2.87}, {"compound": "CN1C[C@H](C(=O)N[C@]2(C)O[C@@]3(O)[C@@H]4CCCN4C(=O)[C@H](Cc4ccccc4)N3C2=O)C[C@@H]2c3cccc4[nH]cc(c34)C[C@H]21", "activity, positive = activation": 1.79}, {"compound": "CN1CCN(C2=Nc3ccccc3Oc3ccc(Cl)cc32)CC1", "activity, positive = activation": -4.75}, {"compound": "C[C@]12C=CC(=O)C=C1CC[C@H]1[C@@H]3C[C@@H](O)[C@](O)(C(=O)CO)[C@@]3(C)C[C@H](O)[C@@]12F", "activity, positive = activation": -0.625}, {"compound": "Cc1ccc(=O)n(-c2ccccc2)c1", "activity, positive = activation": 2.31}, {"compound": "CC1=C(C)C(=O)C(CCCCC#CCCCC#CCO)=C(C)C1=O", "activity, positive = activation": 4.65}, {"compound": "CCCCNC(=O)NS(=O)(=O)c1ccc(C)cc1", "activity, positive = activation": 3.68}]}]}
